Records with an inconclusive call do not appear. Where a call stands in place of a potency, no number is given. Activity calls are given as the source filed them. Calls come from the whole dose curve.
Potency is the fitted concentration of half-maximal effect.

The test can be described thus: Primary qHTS to identify inhibitors of SARS-CoV-2 cell entry (AID 1645846). Note: nearly all actives have a fitted effect of over 45% in size. The conditions noted are these: SARS-CoV-2 pseudovirus cell entry assay, luminescence; activity change, negative = inhibition: at 57.1 µM (top of the series) unless noted; series mostly up to 57.1 µM. The method, boiled down: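 HEK293 cells stably expressing human ACE2, pre-treated 1 h with compound, then infected with MLV particles pseudotyped with Wuhan-Hu-1 spike (C-terminal 19-aa truncation). Luciferase luminescence after 48 h at 37 °C, normalised to spike PP and bald PP.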
Take `CC(CC(C#N)(c1ccccc1)C(C)C)N(C)C` (stereo not drawn): the compound was classed as inactive.

As for `OC[C@@H](O)[C@@H](O[C@@H]1O[C@H](CO)[C@H](O)[C@H](O)[C@H]1O)[C@H](O)[C@@H](O)CO`, the compound was called inactive.

Turning to `C[N+]1(C)[C@@H]2CC(OC(=O)[C@H](CO)c3ccccc3)C[C@H]1[C@@H]1O[C@@H]12` (stereo partly drawn), the Potency entry is “inactive”. Consider `CO/N=C(/C(=O)N[C@@H]1C(=O)N2C(C(=O)[O-])=C(C[n+]3ccn4ncccc43)CS[C@H]12)c1nsc(N)n1`, for which the call was inactive. With `O=C1O[C@H](CO)[C@@H](O)[C@H](O)[C@H]1O`, the activity change, negative = inhibition is -15.4%. In the case of `CCCCN(CCCC)CCCOC(=O)c1ccc(N)cc1`, the activity change, negative = inhibition was -17.6%. On to `O=C(O)CNC(=O)c1ccccc1`, for which the outcome was inactive. For the compound `CCCCCCCCCCCC(=O)[O][Sn]([CH2]CCC)([CH2]CCC)[O]C(=O)CCCCCCCCCCC`, the activity change, negative = inhibition was -23.2%. `Cc1cc2c(cc1S(N)(=O)=O)S(=O)(=O)CCC2`: the call was inactive. With `CC1c2ccccc2CN1NC(=O)c1ccc(Cl)c(S(N)(=O)=O)c1` (stereo not drawn), the activity change, negative = inhibition is -22.6%. In the case of `COc1ccc2cc([C@H](C)C(=O)O)ccc2c1`, the Potency entry is “inactive”.

For `CCCCC(CC)CN1CN(CC(CC)CCCC)CC(C)(N)C1` (stereo not drawn), the outcome was inactive. For the compound `O=C(O)COc1nn(Cc2ccccc2)c2ccccc12`, the compound was classed as inactive. Take `Nc1nc(N)nc(-c2cc(Cl)ccc2Cl)n1`: the Potency entry was “inactive”. Take `O=c1[nH]c(=O)n([C@H]2C[C@H](O)[C@@H](CO)O2)cc1I`: the Potency is 15.8 µM (active). For `COc1cnc(NS(=O)(=O)c2ccc(N)cc2)nc1`, the call was inactive. Consider `CC(C)(C)CC(C)(C)c1ccc(OCCOCC[N+](C)(C)Cc2ccccc2)cc1`, for which the Potency was 20 µM (active). For `O=C1CC[C@H](C(=O)N2CCCCC2)N1`, the activity change, negative = inhibition came to 2.86%.

The record behind these values is PubChem BioAssay (NCATS).
